The whole screen tested about 200,000 compounds, of which about 18,000 (9%) were called active. This is one part of a sample in which actives are shown more often than they occur. No stated cut-off is given here; in the data, active means inhibition above about 50%; inactive means the rest.
Experiment: Leishmania major promastigote growth inhibition, primary screen (AID 1063);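 further: promastigotes grown with compound for 44 hours at 28 °C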
Conditions: Leishmania major promastigotes, resazurin fluorescence viability; at 10 µM; stronger effect = higher value

Row | SMILES | inhibition
1 | COC(=O)C1=CN(Cc2ccc(OC)c(OC)c2)C=C(C(=O)OC)C1c1cccs1 | 100% (active)
2 | COc1ccc(-c2onc(C)c2-c2ccc3c(c2)OCCO3)c(O)c1 | 72.5% (active)
3 | Cc1ccc(S(=O)(=O)c2ccc(Oc3ccccc3)cc2)cc1 | -3.38% (inactive)
4 | COc1ccc(N2CCN(c3ccc([N+](=O)[O-])nc3)CC2)cc1 | -3.36% (inactive)
5 | O=C(CSc1ccc([N+](=O)[O-])cn1)Nc1ccc(N2CCOCC2)c(Cl)c1 | 8.08% (inactive)
6 | CC(C)N(Cc1ccccc1)C(=O)COC(=O)c1cnccn1 | -4.04% (inactive)
7 | c1ccc(CC2CCN(c3nc4ccccc4n4cnnc34)CC2)cc1 | 64.6% (active)
8 | COc1cccc2c1OCC(CN1CCN(C3CCCCC3)C(CCO)C1)=C2 (stereo unspecified) | 11.6% (inactive)
9 | O=C(Nc1cn(-c2ccccc2)nc1-c1ccccc1)c1ccccc1 | 82.8% (active)
10 | CCC1(CC)NC(=O)N(Cc2nc3ccccc3s2)C1=O | -8.89% (inactive)
11 | CC(C)(C)C(=O)Cn1c(NCCO)nc2ccccc21 | -7.58% (inactive)
12 | COc1ccc(Cn2c(=O)cc(C)[nH]c2=S)cc1 | -4.72% (inactive)
13 | CC(=O)c1ccc(NC(=O)C(C)N(C)CC(=O)Nc2ccccc2Cl)cc1 (stereo unspecified) | 12.8% (inactive)
14 | NC(N)=Nc1nc2ccc(Br)cc2c(=O)[nH]1 | 16.6% (inactive)
15 | CCN(CC)S(=O)(=O)c1ccc(N2CCOCC2)c(NC(=O)C2COc3ccccc3O2)c1 (stereo unspecified) | 26.2% (inactive)
16 | COCCNc1nc2nonc2nc1N1CCCC1c1nccs1 (stereo unspecified) | -4.44% (inactive)
17 | COc1cc(/C=C/C(=O)N2c3ccccc3Sc3ccc(C(F)(F)F)cc32)cc(OC)c1OC | 81.2% (active)
18 | Cn1c(-c2ccc(F)cc2)cnc1SCC(=O)NNC(=O)Cc1ccccc1 | 0.35% (inactive)
19 | Fc1ccc(N2CCN(Cc3cnc(Oc4ccc(Br)cc4)s3)CC2)cc1 | -8.09% (inactive)
20 | COc1ccc(CC(=O)N[C@@H](CCSC)c2nc3ccccc3[nH]2)cc1 | -4.82% (inactive)
21 | CCOC(=O)c1sc(-c2cccc([N+](=O)[O-])c2)cc1N | 4.06% (inactive)

Row | SMILES | inhibition
22 | COc1cccc(-c2nn(C)c3sc(C(=O)N4CCN(c5ccccc5)CC4)cc23)c1 | 20.1% (inactive)
23 | CN(Cc1ccccc1)c1nc2c(c(=O)[nH]c(=O)n2C)n1CCSc1nc2ccccc2[nH]1 | 95% (active)
24 | O=C(O)CCc1nc2cc(Cl)ccc2n(Cc2ccccc2)c1=O | -0.11% (inactive)
25 | CCOc1ccc(CCNC(=O)C2=C(C)C(=O)OC23CCC(C)CC3)cc1OCC (stereo unspecified) | 5.17% (inactive)
26 | COc1ccc(-c2[nH]ncc2CN(C)Cc2cc(C)[nH]n2)c(F)c1 | -3.28% (inactive)
27 | COc1ccccc1CNC(=O)c1cc(=O)c2ccccc2o1 | 15.9% (inactive)
28 | O=C1N(Cc2ccc3c(c2)OCO3)c2ccccc2C1(O)c1c[nH]c2ccccc12 (stereo unspecified) | 88.9% (active)
29 | O=C(CSc1ccc(-c2cccs2)nn1)Nc1ccccc1F | 10.6% (inactive)
30 | O=C1c2ccccc2C(=O)N1CCC(O)C[N+](=O)[O-] (stereo unspecified) | -0.84% (inactive)
31 | Cc1noc(C)c1CSCC(=O)Nc1nc2ccc(Oc3ccccc3)cc2s1 | 2.23% (inactive)
32 | Cc1cc(C)cc(C(=O)N2CCN=C2SCc2ccc([N+](=O)[O-])cc2)c1 | 20.5% (inactive)
33 | NS(=O)(=O)c1ccc(NC(=O)COC(=O)CCc2c[nH]c3ccccc23)cc1 | -4.64% (inactive)
34 | CN1CCNC(=O)C1CC(=O)N1CC=C(c2ccc(F)cc2)CC1 (stereo unspecified) | -0.97% (inactive)
35 | CCC(=O)Nc1ccc2nc(C)n(Cc3ccccc3Cl)c(=O)c2c1 | 4.75% (inactive)
36 | O=C(COC(=O)/C=C/c1ccc(S(=O)(=O)N2CCCCCC2)cc1)NCc1ccccc1Cl | 65.4% (active)
37 | COc1cc(/C=N/NC(=O)c2cc(C)n(-c3ccc(F)cc3)c2C)cc(OC)c1O | 3.76% (inactive)
38 | CCc1nnc(NS(=O)(=O)c2ccc(NC(=S)NC(=O)c3cccs3)cc2)s1 | -1.21% (inactive)
39 | Cc1ncn(C23CC4CC(CC(O)(C4)C2)C3)n1 | -5.82% (inactive)
40 | CCCn1nc(Oc2nc(NC(C)C)nc(N(C)C)n2)ccc1=O | 7.02% (inactive)
41 | CCOC(=O)N1CCN(S(=O)(=O)c2cc(Br)cc3c2N(C(=O)C2CC2)CC3)CC1 | -13.7% (inactive)
42 | CCc1cccc(CC)c1NC(=S)NCc1ccc2[nH]c(C)cc2c1 | 94.4% (active)

Row | SMILES | inhibition
43 | Cc1cc(C)nc(NS(=O)(=O)c2ccc(N/C=C\C(=O)c3cccs3)cc2)n1 | 4.34% (inactive)
44 | CCOc1cc(NC(=O)CCl)c(OCC)cc1NC(C)=O | 5.77% (inactive)
45 | CC1(C)OC(=O)C(=CNC(CO)C(=O)O)C(=O)O1 (stereo unspecified) | -4.58% (inactive)
46 | CCCN(CCC)c1ccc(C(O)c2nnc(-c3ccccc3)o2)cc1 (stereo unspecified) | 13.2% (inactive)
47 | COc1ccc(N2C(=O)C(CC(=O)Nc3ccccc3)N(Cc3ccc(OC)c(OC)c3)C2=O)cc1 (stereo unspecified) | -5.05% (inactive)
48 | O=c1cc(CN2CCN(S(=O)(=O)/C=C/c3ccccc3)CC2)c2ccc(O)cc2o1 | 67.8% (active)
49 | CCCCCC(=O)Nc1ccc2oc(-c3ccncc3)nc2c1 | 96.4% (active)
50 | Cc1cc(CNCc2c(C(=O)N(C)Cc3ccccc3)nc3ccccn23)nn1C | 0.26% (inactive)
51 | Cc1cccc(C)c1NC(=O)C(c1ccccc1)N1CC(=O)Nc2ccccc21 (stereo unspecified) | 57.2% (active)
52 | Cc1ccc(NC(=S)NC(=O)c2ccc(-c3ccccc3)cc2)c(C)c1 | -4.31% (inactive)
53 | CCOc1ccc(-n2c(SCC(=O)NC3CCS(=O)(=O)C3)nnc2-c2cccnc2)cc1 (stereo unspecified) | -3.53% (inactive)
54 | COCC(=O)N=Nc1c(O)[nH]c2ccccc12 | -1.1% (inactive)
55 | CN1CCC(OC(=O)COc2ccc(Cl)cc2Cl)CC1 | 1.67% (inactive)
56 | CCN(CC)CCNc1ccc(Cl)cc1[N+](=O)[O-] | 52.1% (active)
57 | O=C(Nc1nc2ccc(S(=O)(=O)N3CCCC3)cc2s1)C1CCCO1 (stereo unspecified) | 2.48% (inactive)
58 | COC(=O)CSc1nccc(-c2cccs2)n1 | 1.92% (inactive)
59 | O=C(NCCOc1ccccc1)c1ccccc1 | -1.77% (inactive)
60 | O=C(NCCCN1CCOCC1)c1ccccc1NS(=O)(=O)c1ccc(Br)cc1 | -7.24% (inactive)
61 | CC(=O)Nc1ccccc1NC(=O)c1cc(C)cc(C)c1 | -0.58% (inactive)

From PubChem BioAssay AID1063 (University of Pittsburgh Molecular Library Screening Center, 2008)
